System: Plasmodium falciparum
Experiment: GSK_TCMDC: Inhibition of Plasmodium falciparum 3D7 in whole red blood cells, using parasite LDH activity as an index of growth. Test compounds present at 2uM
Type: functional

Inhibition, 99%:
O=[N+]([O-])c1cccc(NC(=S)N2CCCN(Cc3ccc(F)cc3F)CC2)c1
COc1cc(F)c2nccc([C@@H](O)CN3CCC(NCc4cc5c(cc4F)OCCO5)CC3)c2c1
Cl.O=C(N[C@@H](Cc1ccccc1)[C@H](O)CNC1CCc2ccccc2C1)c1cc(C2CCCC2)cc(N2CCCC2=O)c1 (stereo not given in full)
COc1cccc2c(N/N=C/c3ccccc3[N+](=O)[O-])ccnc12

Inhibition, 90%:
O=C(CCC1CCCC1)N(Cc1ccc(-c2ccc(CNCCc3ccccc3)cc2)cc1)C1CCCNC1.O=C(O)C(F)(F)F (stereo not given)

Inhibition, 85%:
O=C(NCCCCCN1CCC(c2c[nH]c3ccccc23)CC1)c1ccc(Cl)c(Cl)c1
Cc1ccc(-c2nnc3c4ccccc4c(C)nn23)cc1S(=O)(=O)N1CCN(CCO)CC1

Inhibition, 93%:
CCCCOc1ccccc1C(=O)NCc1csc(-c2ccccc2)n1
CCOc1cc(C=NNc2nc(C)cc(-n3nc(C)cc3C)n2)ccc1O
COc1ccc(CNC(=O)Nc2cc3cc(-c4ccc(CN(C)C)cc4)ccc3n3c(C)nnc23)cc1
CN(C(=O)/C=C/c1cc(C(F)(F)F)ccc1F)C1CCN(CCCCCNC(=O)/C=C/c2ccc(Cl)c(Cl)c2)C1 (stereo not given)

Inhibition, 96%:
CC(=O)O.CCC[C@@H]([C@@H](CC1CCCCC1)C(=O)N[C@H](C(=O)Nc1nccc(N)n1)C(C)(C)C)N(O)C=O
O=C(Cc1ccccc1)NC(CCN1CCC(O)(c2cccc(C(F)(F)F)c2)CC1)c1ccc(Cl)c(Cl)c1 (stereo not given)

Inhibition, 97%:
CC1(C)OC[C@]2(C)[C@@H](CC[C@]3(C)C4=CC(=O)CCC4CC[C@@H]23)O1 (stereo not given in full)
COc1c(C2CCN(CCCCNC(=O)c3cc(-c4ccc(Cl)cc4)oc3C)CC2)ccc2c1CCCC2
CN1CCCN(Cc2cccc(-c3ccc(NC(=O)c4ccc(Cl)cc4)cc3)c2)CC1.O=C(O)C(F)(F)F

Inhibition, 92%:
Cc1cc(C(=O)CSc2nc3ccccc3n2-c2ccccc2)c(C)n1C1CCS(=O)(=O)C1 (stereo not given)

Inhibition, 98%:
CC(C)(C)c1ccc(CN2CCC(NC(=O)c3cc(-c4cccc(C(F)(F)F)c4)cs3)C2)cc1.O=C(O)C(F)(F)F (stereo not given)
CN(C)Cc1cccc(-c2ccc(NC(=O)c3ccc4c(=O)n(Cc5ccoc5)cnc4c3)cc2)c1

Inhibition, 91%:
COc1c(I)cc(Cc2cnc(N)nc2N)cc1I
CN1CCC(C(=O)N(Cc2ccc(-c3ccc(CNCCc4ccc(S(C)(=O)=O)cc4)cn3)cc2)Cc2ccc3c(c2)OCO3)CC1.O=C(O)C(F)(F)F
COc1cc(-c2ccc3c(-c4ccc(C(=O)N5CCN(C)CC5)cc4)n[nH]c3n2)cc(OC)c1OC
COc1ccc(Nc2ccnc3cc(-c4ccccn4)ccc23)cc1OC.Cl
Cc1cc(C2CCN(CCCCNC(=O)c3ccc(-c4ccc(C(F)(F)F)cc4)cc3)CC2)c(C)cc1OCC(N)=O

Inhibition, 87%:
O=C(O)C(F)(F)F.c1ccc2c(c1)CN(Cc1ccsc1)CC1(CCN(Cc3c[nH]c4cnccc34)CC1)O2

Inhibition, 100%:
CNc1ccc(CNCc2ccc(-c3ccc(-c4nc5cccc(C)c5[nH]4)cc3)cc2)cc1.O=C(O)C(F)(F)F
N=C(NCc1ccccc1)Nc1nc(-c2ccc(OCCCn3ccnc3)cc2)cs1
O=C(/C=C/c1ccc(Cl)c(Cl)c1)NCCCCCN1CCC(NC(=O)Nc2ccc(F)cc2F)CC1
Fc1ccc2[nH]c(-c3ccc(-c4cccc(CN5CCN(CCN6CCOCC6)CC5)c4)cc3)nc2c1.O=C(O)C(F)(F)F
Cc1cccc2nc(-c3cccc(-c4ccc(NC(=O)c5cnccc5C(F)(F)F)cc4)c3)[nH]c12
Cn1cncc1CNCc1ccc(-c2cccc(-c3nc4ccccc4[nH]3)c2)cc1.O=C(O)C(F)(F)F
Cl.Nc1c2c(nc3ccc(NC(=O)CCCCCCc4ccccc4)cc13)CCCC2
Cc1cccn2c(=O)c3cc(C(=O)NC4CCCCC4)c(=N)n(CCCn4ccnc4)c3nc12
Cc1cccc2nc(-c3ccc(-c4ccc(CNCCc5ccncc5)cc4)cc3)[nH]c12.O=C(O)C(F)(F)F
NC1CCCN(Cc2cccc(-c3ccc(-c4nc5cc(F)ccc5[nH]4)cc3)c2)C1.O=C(O)C(F)(F)F (stereo not given)

— ChEMBL document CHEMBL1157539, “Thousands of chemical starting points for antimalarial lead identification” (Nature, 2010)
